This is a sample that favours compounds with a hit; in the whole collection about 0.5% have one here.
E coli growth-1 = E. coli growth inhibition. Escherichia coli growth, OD600, 23 h; active compounds read low. OD600 absorbance (concentration not given with the values). actives 0.21% (n = 330,000);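 active = OD600 absorbance below the run mean of sample wells minus 3.6 SD, in any replicate, cut at about 0.56 in these data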
AddAB inh = less growth of phage-infected E. coli with AddAB; inhibition, % at 11.9 µM; E. coli expressing H. pylori AddAB, absorbance growth; actives 0.29% (n = 330,000); in the data active = inhibition above about 12%;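 note: 0% = vehicle wells of infected cells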
phage Ecoli inh = E. coli growth loss with phage present; growth absorbance; inhibition, % at 11.9 µM; actives 0.26% (n = 360,000); in the data active = inhibition above about 11%
Tat transport = blocks Tat-dependent protein export in E. coli; E. coli MC4100 TorA-mCherry Tat export, fluorescence; inhibition, % at 10 µM; actives 0.036% (n = 340,000);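 active = mean replicate inhibition at least 50% and at least half of replicates individually reaching 50%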;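 note: exported cargo escapes ClpAP degradation while cytoplasmic cargo is degraded and loses fluorescence; 0% = median of neutral control wells and 100% = median of NaSCN control wells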
E coli growth-2 = counter-screen for AddAB inhibitors: E. coli growth inhibition; E. coli V3065 growth, OD600 absorbance, 18 h; inhibition, % at 11.9 µM; actives 0.27% (n = 330,000); AID 449728;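 active = inhibition above the campaign's mean inhibition across all tested compounds plus 3 SD, cut at about 9.9% in these data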;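 note: uninfected addAB+ strain grown without phage in ampicillin broth; 0% = DMSO wells and 100% = ciprofloxacin 0.95 µg/ml wells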
* = called active by the depositor; i = inactive; . = no result given.

SMILES	E coli growth-1	AddAB inh	phage Ecoli inh	Tat transport	E coli growth-2
CCn1cc(C(=O)N[C@H](C)c2ccccc2)c(=O)c2cc(F)c(N3CCN(C)CC3)cc21	0.719	1.9	-2.0	11.8	-1.3
COc1ccc(S(=O)(=O)Nc2ccc3c(c2)C(=O)N(C(C)CO)CC(C)C(CN(C)C(=O)Nc2c(C)noc2C)O3)cc1 (stereo not drawn)	0.706	.	.	.	.
O=C(CSc1ncccn1)Nc1ccc2c(c1)OCO2	0.714	1.2	1.5	5.7	-0.5
NCC12CC3CC(C1)CC(c1ccc(Cl)cc1)(C3)C2	0.505*	2.1	3.2	15.7	1.1
COc1ccc([N+](=O)[O-])cc1NC(=O)C(C)OC(=O)C1CCCC1 (stereo not drawn)	0.655	0.1	-0.1	-1.6	1.1
CN(C)CCCNC(=O)c1ccc(-c2cc(O)c3ncccc3c2)cc1	0.608	6.1	3.2	4.7	5.8
CN(C)c1ccc(/C=C/c2ccc3ccccc3[n+]2C)cc1	0.294*	27.9*	7.5	i	18.1*
CC(=O)c1ccc(-c2ccc(C3C4C=CCC[C@@]4(C)C(=O)N3Cc3ccccc3)c(F)c2)cc1 (stereo partly drawn)	0.717	.	.	.	.
NC(=O)SCC(=O)Nc1ccc(Cl)cc1	0.534*	2.6	-0.2	-1.6	5.8
O=C(Nc1ccccc1)Nc1ccc2nnsc2c1	0.403*	7.8	8.8	-5.0	6.0
CCN(CC)c1ccc(/C=C/c2ccc3ccc(OC)cc3[n+]2CC)cc1	0.502*	11.8	7.4	-444.8	12.4*
S=c1[nH]nc(-c2ccncc2)n1N=Cc1cn(-c2ccccc2)nc1-c1ccccc1	0.68	.	.	.	.
COc1ccc(Cc2c(N)nc(C)nc2N)cc1	0.64	1.6	5.0	-5.9	-0.6
CC(=O)OC1CC2CCC3C(CCC4(C)C3CC([N+]3(C)CCCCC3)C4OC(C)=O)C2(C)CC1[N+]1(C)CCCCC1 (stereo not drawn)	0.664	.	.	.	.
C[C@H]1COc2c(C3(N)CC3)c(F)cc3c(=O)c(C(=O)O)cn1c23	.	100.3*	.	.	101.6*
O=C(Nc1ccc([N+](=O)[O-])cc1Cl)c1cc(Cl)ccc1O	0.448*	-2.7	3.3	-22.2	-0.4
CC(C)[C@H](CN1CCC[C@H]1CN1C(N)=NC[C@@H]1Cc1ccccc1)N1C[C@@H](Cc2ccccc2)N(CCc2ccc(Cl)c(Cl)c2)C1=N	.	6.5	.	8.1	5.6
CN1C(=O)C(N=Nc2ccc([N+](=O)[O-])cc2)SC1=S (stereo not drawn)	0.449*	.	-3.1	6.3	.
Cc1nccn1CCc1n[nH]c(=S)n1Cc1ccccc1	0.633	2.4	1.8	3.6	0.9
O=C1CN(S(=O)(=O)c2cc(Br)ccc2Br)CCN1	0.693	2.0	2.2	-2.9	-0.1
O=C(Nc1ccncc1)Nc1ccc(F)c(Cl)c1	0.514*	3.8	6.3	-2.6	0.9
COc1ccc(NC(=O)NNC(=O)c2cc3ccccc3cc2O)cc1	0.681	11.6	9.0	-6.1	10.4*
O=C(NCCC1=CCCCC1)C1CCN(S(=O)(=O)c2ccccc2)CC1	0.686	-2.2	3.5	-2.4	-2.6
COC1C(OC(N)=O)C(O)C(Oc2ccc3c(O)c(NC(=O)c4ccc(O)c(CC=C(C)C)c4)c(=O)oc3c2C)OC1(C)C (stereo not drawn)	0.382*	.	.	.	.
O=C1CCCC2=C1C(c1ccc(Cl)cc1)C1C(=O)c3ccccc3C1=N2 (stereo not drawn)	0.662	0.7	0.1	-1.3	-3.4
SMILES	E coli growth-1	AddAB inh	phage Ecoli inh	Tat transport	E coli growth-2
C=CCSC(=S)NC1CCS(=O)(=O)C1 (stereo not drawn)	0.502*	3.7	2.7	-21.5	-1.9
CC(=O)c1ccc(NC(=S)Nc2ccc(Br)c(Cl)c2)cc1	0.505*	0.8	8.5	-13.3	1.4
Cc1ccc(NC(=O)Nc2ccno2)cc1	0.449*	2.3	6.6	.	2.1
NC(=O)C1CC2(CC(c3cccc(NC(=O)C4CCC(=O)N4)c3)=NO2)CN1C(=O)c1cc([N+](=O)[O-])cc([N+](=O)[O-])c1 (stereo not drawn)	0.649	.	.	.	.
CCC(=O)NNC(=S)NC(=O)c1ccc(C)cc1	0.502*	-9.0	-5.0	-7.5	-6.2
NC(=O)CCC1NC(=O)C(Cc2ccc(O)cc2)NC(=O)c2cc([N+](=O)[O-])cc(F)c2OCCC(C(N)=O)NC1=O (stereo not drawn)	0.704	.	.	.	.
COc1ccc(NC(=O)Nc2cccc([N+](=O)[O-])c2)cc1Cl	0.524*	1.9	5.8	1.7	-0.9
O=C(C=Cc1cccs1)Nc1ccc(N2CCOCC2)c(S(=O)(=O)Nc2ccccc2Cl)c1	0.713	.	.	.	.
Cc1c(C=CC(=O)c2ccc(C(C)C)cc2)cnn1C	0.69	.	.	.	.
COC(CNC(=O)C(CSCc1ccccc1)N1Cc2ccccc2C1=O)OC (stereo not drawn)	0.697	.	.	.	.
COc1ccc(C2C3C=CCC[C@@]3(C)C(=O)N2Cc2ccccc2)cc1Cl (stereo partly drawn)	0.717	.	.	.	.
CCOC(=O)N/N=C/C(Cl)=C/c1ccccc1	.	9.3	2.2	5.4	12.6*
CC(C)Cc1nnc(NC(=O)CCN2C(=O)c3ccccc3C2=O)s1	0.725	67.9*	1.0	-4.7	27.0*
Nc1nc(N)c2cc([N+](=O)[O-])ccc2n1	0.598	.	3.9	2.2	.
CNS(=O)(=O)c1cccc(C(=O)OCC(=O)Nc2cc(F)ccc2F)c1	0.7	3.3	0.4	-11.9	10.6*
COc1ccc(NC(=O)NNC(=O)c2ccc3ccccc3c2O)c(OC)c1	0.713	9.9	11.8*	5.8	6.7
NC(N)=NN=Cc1ccc(OCc2ccccc2Cl)cc1	0.0445*	.	.	.	.
O=C1c2ccccc2NC(c2cccc(F)c2)N1Cc1ccccc1 (stereo not drawn)	0.619	1.0	0.9	-4.2	-0.8
NC(N)=NN=Cc1ccc(OCc2ccc(Cl)cc2Cl)cc1	0.0475*	.	.	.	.
CC(=O)NC(c1ccco1)c1cc(Cl)c2cccnc2c1O (stereo not drawn)	.	.	5.8	.	.
CCC(C)c1ccc(C(C)NC(=S)NC2CCCCC2)cc1 (stereo not drawn)	.	6.8	3.1	-1.1	10.5*
C=CCn1c(=O)c(C(=O)NCc2ccccc2)c(O)c2ccccc21	0.675	11.1	9.9	1.2	11.2*
CC(O)Cc1cc2ccccc2c(=O)o1 (stereo not drawn)	0.694	.	.	.	.
COc1ccc2cc(C(=O)C3CCCN(C(=O)Cc4c(C)noc4C)C3)ccc2c1 (stereo not drawn)	0.544*	1.1	-1.9	-1.7	-2.3
COC(=O)c1ccc(C=NOCC(=O)Nc2cc(F)ccc2F)cc1	0.526*	.	.	.	.
COc1ccc2[nH]c(C)c(CCN3C(=O)OC(C)(C)C3(C)O)c2c1 (stereo not drawn)	0.629*	-3.0	1.8	-6.2	1.9
COc1ccc(C(=O)NNC(=S)NC(=O)c2ccco2)cc1	0.444*	1.9	-1.6	3.3	-1.1
c1ccc2c(NCCCN3CCOCC3)c3ccccc3nc2c1	0.63	15.0*	5.6	.	10.5*
